Pf growth 96h: Primary qHTS for delayed death inhibitors of the malarial parasite plastid, 96 hour incubation. P. falciparum luciferase reporter growth, 96 h. Potency, µM (top dose mostly 28.7 µM), for inactives: at the top dose activity change, negative = inhibition, usual class: inhibitors. actives 6.9% (n = 320,000). AID 504834, 2011; also: potency is read from the fitted curve at half-maximal effect; % is scaled to controls: 0 for no effect and ±100 for the full control effect
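Delayed-death screen, second-generation endpoint: infected erythrocytes, 2% hematocrit, 0.05% parasitemia final; 96 hours at 37 C, 5% CO2; luciferase detection reagent; luminescence decrease equals reduced growth.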
SARS PLP yeast: qHTS of Yeast-based Assay for SARS-CoV PLP. S. cerevisiae expressing SARS-CoV PLpro, growth rescue. Potency, µM (highest dose often 32.9 µM), inactives show top-dose activity, positive = growth rescue, hits mostly activators. actives 0.19% (n = 330,000); calls by dose curve; also: potency is read from the fitted curve at half-maximal effect; 0% is about no effect; nearly all actives have a fitted effect of over 55% in size
Cycloheximide cs: Cycloheximide Counterscreen for Small Molecule Inhibitors of Shiga Toxin. cell reporter, cycloheximide protein synthesis inhibition counterscreen. max response, %. actives 12% (n = 300,000). AID 2314, 2010; in the data active = max response mostly above about 13%, no sharp cut-off; inactive = mostly below about 14%; also: read at 38.3 µM for the half of the compounds with a filed dose; 0% is about no effect
AMA1-RON2 inh: qHTS for Inhibitors of AMA1-RON; Towards Development of Antimalarial Drug Lead: Primary Screen; AID 720542, 2013; AlphaScreen AMA1-biotinylated RON2 peptide binding; Potency, µM (titrated, usually from 58.2 µM), inactives show top-dose activity change, negative = inhibition, hits mostly inhibitors; actives 0.2% (n = 360,000); Plasmodium falciparum AMA1 (3D7) - RON2 peptide interaction;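 also: potency is read from the fitted curve at half-maximal effect; 0% = vehicle wells and -100% = peptide control; nearly all actives have a fitted effect of over 45% in size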
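AMA1 (3D7) with his tag at 25 nM final met compounds first, then biotinylated RON2 peptide at 25 nM; detection used donor plus acceptor beads, 10 µg/mL apiece, read by AlphaScreen after 30 min at room temperature.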
Shiga inhibitor: A qHTS for Small Molecule Inhibitors of Shiga Toxin; actives 9.2% (n = 290,000); Vero cells, Shiga toxin protein synthesis inhibition reporter; inhibition, % at 38.7 µM; in the data active = inhibition mostly above about 28%, no sharp cut-off; inactive = mostly below about 43%; also: 0% is about no effect
Pf growth 48h: Primary qHTS for delayed death inhibitors of the malarial parasite plastid, 48 hour incubation; P. falciparum luciferase growth in erythrocytes, 48 h; Potency, µM (titrated, usually from 28.7 µM), inactives show top-dose activity change, negative = inhibition, usual class: inhibitors; actives 5.9% (n = 310,000); AID 504832, 2011; also: potency is read from the fitted curve at half-maximal effect; % is scaled to controls: 0 for no effect and ±100 for the full control effect
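Read-out is firefly luciferase luminescence from an integrated reporter in P. falciparum, so falling signal marks reduced parasite growth. Infected erythrocytes were at 2% hematocrit and 0.1% parasitemia (final) in Albumax-supplemented RPMI 1640.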
* = called active by the depositor; i = inactive; ? = inconclusive; nt = no result given; [ ] = dose if it differs, or a comment. The list is not random: actives were taken first. Their share in the collection is about 19%. Unless noted, calls follow the shape of the dose curve; as a rule, active = well fitted curve in the direction sought with a large enough effect; inconclusive = small, poorly fitted or top-dose-only effect, or another doubt; inactive = no such curve, though single readings can be large; an effect the other way counts as inactive or inconclusive.

SMILES	Pf growth 96h	SARS PLP yeast	Cycloheximide cs	AMA1-RON2 inh	Shiga inhibitor	Pf growth 48h
Nc1nc(SCc2ccc(F)cc2)ns1	3%	-5%	40*	-6%	69*	-4%
Cc1[nH]c2ccc(C(=O)O)cc2c1C	1%	-4%	7	-3%	19	nt
CC(=C1C(=O)c2ccccc2C1=O)N1CCN(c2ccc(F)cc2)CC1	13%	1%	14*	2%	33*	38%
O=C(NN=Cc1ccccc1O)c1cccc([N+](=O)[O-])c1	nt	nt	nt	68%	nt	nt
Cc1cc(C(=O)CN2C(=O)NC(C)(CC(C)C)C2=O)c(C)n1-c1ccc2c(c1)OCO2 (centres undefined)	4.1µM*	-33%	-2	-2%	-7	?
Cc1ccc(-c2nc(CNC(=O)c3ccco3)cs2)cc1	?	-10%	39	-16%	85*	33%
COc1ccc(C(=O)N/C(=C\c2cn(S(=O)(=O)N(C)C)c3ccccc23)C(=O)N2CCOCC2)cc1	0%	-3%	-2	1%	12	?
O=C(NCCc1ccccc1)c1ccco1	-20%	-25%	49*	-2%	86*	170%
COC(=O)c1cc(N/C(N)=N/c2nc(C)cc(C)n2)cc(C(=O)OC)c1	nt	nt	nt	0%	nt	nt
COc1cccc(CSc2nnc(-c3ccco3)n2C)c1	15%	1%	40*	-2%	41	?
Cc1cc(C)c2cc(CN(CCO)C(=O)Nc3ccc(Cl)cc3)c(=O)[nH]c2c1	?	-1%	5	5%	-19	9.3µM*
O=S(=O)(c1ccc2c(c1)OCCO2)N1CCNCC1	-2%	2%	-3	7%	-10	-2%
CCOC(=O)c1cccc(NC(=O)CN(c2ccc(C)cc2)S(=O)(=O)c2c(C)n[nH]c2C)c1	342%	-1%	-3	-9%	-15	?
O=Cc1ccc(OCc2nnc(-c3ccccc3Br)o2)cc1	17%	-2%	21	2%	57*	9%
COc1ccc(OC)c(Nc2nc(-c3ccncc3)nc3ccccc23)c1	1.9µM*	-3%	-3	13%	-9	1.9µM*
CCOC(=O)c1cn2nc(Oc3ccc(C#N)cc3)ccc2n1	9%	-2%	-2	13%	16	-9%
Cc1ccsc1/C=N/NC(=O)c1ccccn1	24%	-33%	62*	67%	47*	180%
CCCCn1c(SCC(=O)NCc2ccco2)nc2ccc(N3CCOCC3)cc2c1=O	1%	-2%	-1	43%	4	15µM*
COc1ccc(CNCC(O)(c2ccccc2)c2ccccc2)cc1	0%	1%	15	-2%	5	0%
COc1ccc(C(=O)NCc2ccc(-c3nc4ccccc4s3)cc2)cc1	35%	-1%	44*	3%	44	79%
COc1ccc(CCNC(=O)Cn2nnc(C(=O)Nc3cccc(C)c3C)c2N)cc1OC	1.9µM*	-1%	9	-10%	-1	-5%
O=C1CCCc2oc3c(cc(NS(=O)(=O)c4ccc5c6c(cccc46)C(=O)N5)c4ccccc43)c21	12µM*	-1%	12	-15%	13	?
CC(C)c1ccc(CC(=O)N2CCC2(C)C(=O)NS(=O)(=O)c2cccc(C#N)c2)cc1 (centres undefined)	nt	nt	nt	4%	nt	nt
Clc1ccc2ccc3cccnc3c2n1	?	-6%	5	39%	51	?
COc1ccc(Nc2ncnc3scc(-c4ccc(OC)cc4)c23)cc1	9.3µM*	5%	-1	-12%	-8	-17%
SMILES	Pf growth 96h	SARS PLP yeast	Cycloheximide cs	AMA1-RON2 inh	Shiga inhibitor	Pf growth 48h
Cc1ccccc1NC(=S)NCC(c1cccnc1)N(C)C (centres undefined)	36%	1%	-1	3%[2.32 µM]	-6	21%
COc1ccc(S(=O)(=O)NCc2ccco2)cc1-c1nnc2c3ccccc3c(C)nn12	?	2%	40*	2%	43	12µM*
COc1ccccc1C(c1nnnn1C(C)(C)C)N1CCCCCC1 (centres undefined)	nt	-1%	2	0%	-5	8.3µM*
O=C(c1cc(-c2cccc(O)c2)on1)N1CCCC1	5%	-11%	37*	-14%	62*	235%
COc1ccc(N(C)S(=O)(=O)c2cccc(C(=O)OC(C)C(=O)NC3CCCCC3C)c2)cc1 (centres undefined)	21%	nt	nt	10%	nt	12µM*
CC(=O)c1cccc(NC(=O)C2(C)Cc3c(-c4cccc(C(F)(F)F)c4)ccnc3O2)c1 (centres undefined)	nt	nt	nt	-6%	nt	nt
CC(C)(C)CC(C)(C)N=C1Nc2ccccc2NC12C[C@H]1CCC(=O)N3CC[C@@H](C2)[C@@H]13 (some centres undefined)	nt	nt	nt	-17%	nt	nt
C[C@H]1CN([C@@H](C)CO)S(=O)(=O)c2ccc(Br)cc2O[C@@H]1CN(C)C(=O)C1CCOCC1	nt	nt	nt	-12%	nt	nt
O=C(CSc1nc2ccc(Cl)cc2[nH]1)NCCc1ccccc1	12%	-3%	-6	?	-2	-1%
O=S(=O)(c1ccccc1)[C@@]1(c2ccc(Br)cc2)C[C@@H]2ON=C(c3cccc(Br)c3)[C@@H]2C1	?	-2%	nt	-1%	nt	9.3µM*
Cc1ccc(C(=O)N2CCN(c3ccc(NC(=O)c4cccs4)cc3)CC2)cc1	?	2%	15	-9%	23	10µM*
O=C1C=C(c2cccc(Cl)c2O)C[C@@H](c2ccc3c(c2)OCO3)C1	?	2%	nt	-24%	nt	12µM*
O=C(O)c1cc(O)c2c(c1)[C@@H]([C@H]1c3cc(C(=O)O)cc(O)c3C(=O)c3c(O[C@@H]4O[C@H](CO)[C@@H](O)[C@H](O)[C@H]4O)cccc31)c1cccc(O[C@@H]3O[C@H](CO)[C@@H](O)[C@H](O)[C@H]3O)c1C2=O	nt	-1%	nt	1.4µM*	nt	nt
Cc1oc(-c2cccc(Cl)c2)nc1CN1CCC(C(=O)NCCCN2CC(C)CC(C)C2)CC1 (centres undefined)	-26%	-1%	-1	-4%	-3	7.4µM*
CC(=O)N(c1ccccc1)c1nc2ccccc2s1	nt	nt	nt	-8%	nt	nt
CCN(CC)S(=O)(=O)c1ccc(C(=O)OCC(=O)Nc2ccc(-c3nc4ccc(C)cc4s3)cc2)cc1	279%	2%	74*	1%	115*	227%
Cc1ccc(NC(=O)c2cccc3cccnc23)cc1	171%	-9%	35*	5%	111*	85%
COc1ccc(Cc2c(O)[nH]c(=S)[nH]c2=O)cc1	0.37µM*	10%	-4	0%	-4	4%
C=C(C)Cn1c2ccc(NC(=O)CCc3cccc(Cl)c3)cc2c(=O)n1C	nt	nt	nt	14%	nt	nt
CC(C)(C)Nc1nc(Nc2ccc([N+](=O)[O-])cc2)nc(NC(C)(C)C)n1	0%	-6%	-4	-6%	nt	?
Cc1ccc(C(C(=O)NCc2ccccc2)N(C(=O)c2ccccn2)c2ccccc2)o1 (centres undefined)	-15%	1%	-9	-16%	27	?

Source: PubChem (National Center for Advancing Translational Sciences (NCATS))
